Laboratory results published in PubChem BioAssay (NCATS).
“And” between values parts separate entries of the source, which are not always exact repeats. Identical values can stand only once. Inconclusive results are not listed. The source holds several records for some structures; these can differ, active in one and inactive in another. The source made the active and inactive calls. Unless noted, the call rests on the fitted dose curve; in most records, active means well fitted curve in the direction sought with a large enough effect; inconclusive means small, poorly fitted or top-dose-only effect, or another doubt; inactive means no such curve, though single readings can be large; an effect the other way counts as inactive or inconclusive.

Key:
[1] = molecular target: Cellular tumor antigen p53 (Homo sapiens) (UniProt P04637); assay: Primary qHTS for small molecule compounds that upregulate eGFP-tagged delta133p53alpha (in N-terminal) cells. (AID 2060322); conditions: NCI-H358 eGFP-delta133p53alpha fluorescence, 24 h; activation: active compounds read high; further: nearly all actives have a fitted effect of over 75% in size; further: potency means the concentration at half of the fitted maximal effect;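 on activation: series mostly up to about 56 µM; 0% = DMSO vehicle and 100% = reference activator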
How it was run: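 NCI-H358 cells pre-induced 24 h with 10 ng/ml doxycycline to express N-terminal eGFP-delta133p53alpha, then dosed 24 h at 37C without doxycycline; fixed, Hoechst-stained, GFP intensity by laser scanning cytometry, normalized to DMSO (0%) and 57.5 uM 5-azacytidine (100%).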

[2] = molecular target: Aldehyde dehydrogenase, mitochondrial (Homo sapiens) (UniProt P05091); assay: qHTS for Inhibitors of the Aldehyde Dehydrogenase Family (ALDH2) Confirmatory screens (AID 2061303; active means well fitted inhibition curve with a large enough effect; title and protocol of this record describe different tests; further: on the % scale 0 is the no-effect control and ±100 the full control effect; nearly all actives have a fitted effect of over 45% in size)
[3] = qHTS for Inhibitors of the Aldehyde Dehydrogenase Family (ALDH1A2, ALDH1A3, ALDH2, ALDH3A1) (AID 2061307); further: on the % scale 0 is the no-effect control and ±100 the full control effect; nearly all actives have a fitted effect of over 50% in size
[4] = molecular target: Retinaldehyde dehydrogenase 3 (Homo sapiens) (UniProt P47895); assay: qHTS for Inhibitors of the Aldehyde Dehydrogenase Family (ALDH1A3) Confirmatory screens (AID 2061311); further: nearly all actives have a fitted effect of over 60% in size
[5] = molecular target: Aldehyde dehydrogenase 1A1 (Homo sapiens) (UniProt P00352); assay: qHTS for Inhibitors of the Aldehyde Dehydrogenase Family (ALDH1A1) Confirmatory screens (AID 2061316); further: nearly all actives have a fitted effect of over 65% in size
[6] = BET inhibitor-based combinations targeting novel dependencies in MECOM-rearranged (r) AML: OCI-AML3 cell line (AID 2202232); conditions: Potency: OCI-AML3 viability; further: nearly all actives have a fitted effect of over 35% in size; further: potency means the concentration at half of the fitted maximal effect
How it was run: (§1)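 Cells were plated at 500 per well and exposed to an 11-point dose series of each drug for 48 hr. Viability was measured by CellTiter-Glo luminescence, normalized to DMSO and empty-well controls, and summarized as AUC and per-cell-line Z-AUC.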

[7] = BET inhibitor-based combinations targeting novel dependencies in MECOM-rearranged (r) AML: AML-191 cell line (AID 2202236; further: nearly all actives have a fitted effect of over 35% in size; further: potency means the concentration at half of the fitted maximal effect)
How it was run: as §1

[8] = molecular target: Aldehyde dehydrogenase, mitochondrial (Homo sapiens) (UniProt P05091); assay: qHTS for Inhibitors of the Aldehyde Dehydrogenase Family (ALDH2) Primary screen (AID 2061308);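 further: plate controls were vehicle for no effect and reference inhibitor for full effect; nearly all actives have a fitted effect of over 55% in size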
[9] = molecular target: Retinaldehyde dehydrogenase 3 (Homo sapiens) (UniProt P47895); assay: qHTS for Inhibitors of the Aldehyde Dehydrogenase Family (ALDH1A3) Primary screen (AID 2061315);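 further: plate controls were DMSO vehicle for no effect and reference inhibitor for full effect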
[10] = molecular target: Retinaldehyde dehydrogenase 3 (Homo sapiens) (UniProt P47895); assay: qHTS for Inhibitors of the Aldehyde Dehydrogenase Family (ALDH1A3) Validation screen (AID 2061312); further: on the % scale 0 is the no-effect control and ±100 the full control effect; nearly all actives have a fitted effect of over 45% in size
[11] = BET inhibitor-based combinations targeting novel dependencies in MECOM-rearranged (r) AML: SET-2 cell line (AID 2202231); conditions: SET-2 AML cells viability, CellTiter-Glo luminescence, 48 h; viability: active compounds read low, concentration not given here; further: nearly all actives have a fitted effect of over 35% in size; further: potency means the concentration at half of the fitted maximal effect;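 on viability: plate controls were DMSO treated cells for no effect and wells without cells for full effect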
How it was run: as §1

[12] = BET inhibitor-based combinations targeting novel dependencies in MECOM-rearranged (r) AML: HNT-34 cell line (AID 2202234); further: nearly all actives have a fitted effect of over 35% in size; further: potency means the concentration at half of the fitted maximal effect
How it was run: (§2)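 Activity is given as area under the curve and as Z-AUC, mean-centred within each cell line. It comes from 11-point dose curves normalized to DMSO and empty wells. CellTiter-Glo luminescence was read after 48 hr drug exposure of 500 cells/well.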

[13] = BET inhibitor-based combinations targeting novel dependencies in MECOM-rearranged (r) AML: UCSD-AML1 cell line (AID 2202235); further: nearly all actives have a fitted effect of over 40% in size; further: potency means the concentration at half of the fitted maximal effect
How it was run: as §2

[14] = BET inhibitor-based combinations targeting novel dependencies in MECOM-rearranged (r) AML: AML-194 cell line (AID 2202237; further: nearly all actives have a fitted effect of over 40% in size; further: potency means the concentration at half of the fitted maximal effect)
How it was run: as §1

[15] = molecular target: Aldehyde dehydrogenase, mitochondrial (Homo sapiens) (UniProt P05091); assay: qHTS for Inhibitors of the Aldehyde Dehydrogenase Family (ALDH2) Validation screens (AID 2061302; active means well fitted inhibition curve with a large enough effect; title and protocol of this record describe different tests; further: potency means the concentration at half of the fitted maximal effect)
[16] = BET inhibitor-based combinations targeting novel dependencies in MECOM-rearranged (r) AML: MV-4-11 cell line (AID 2202233); further: nearly all actives have a fitted effect of over 45% in size; further: potency means the concentration at half of the fitted maximal effect
How it was run: as §2

[17] = molecular target: Cellular tumor antigen p53 (Homo sapiens) (UniProt P04637); assay: Primary qHTS for small molecule compounds that upregulate eGFP-tagged delta133p53alpha (in C-terminal) cells. (AID 2060324); further: potency means the concentration at half of the fitted maximal effect
How it was run: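 NCI-H358 cells with doxycycline-inducible D133p53a-eGFP (C-terminal tag), pre-induced 24 h with 100 ng/ml doxycycline, plated 800/well in doxycycline-free medium and treated 24 h at 37 °C with compound titrations. Cells were then fixed and Hoechst-stained, and GFP intensity was read by laser scanning cytometry.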

Chain of Cellular tumor antigen p53 (Homo sapiens) (P04637 whole entry, looked up): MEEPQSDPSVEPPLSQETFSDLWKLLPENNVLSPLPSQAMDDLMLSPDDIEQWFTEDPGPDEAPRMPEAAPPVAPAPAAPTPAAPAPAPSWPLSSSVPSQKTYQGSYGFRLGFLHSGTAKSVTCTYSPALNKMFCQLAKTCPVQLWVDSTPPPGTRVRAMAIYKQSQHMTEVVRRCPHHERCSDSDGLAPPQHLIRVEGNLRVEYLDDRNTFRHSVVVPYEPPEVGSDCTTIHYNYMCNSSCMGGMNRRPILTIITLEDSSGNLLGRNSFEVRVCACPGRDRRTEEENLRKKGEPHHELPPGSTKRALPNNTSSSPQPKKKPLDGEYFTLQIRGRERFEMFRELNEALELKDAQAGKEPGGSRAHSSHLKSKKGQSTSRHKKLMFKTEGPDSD

O=C(CN1CCN(Cc2ccc3c(c2)OCO3)CC1)N1c2ccccc2Sc2ccccc21
inactive: activation [1] 1.69%

Oc1cccc(O)c1
inactive: activation [1] -16.4%

CCN(CC)CCOc1ccc(Nc2ncc3cc(-c4c(Cl)cccc4Cl)c(=O)n(C)c3n2)cc1
active: Potency [6] 2.63 µM | Potency [7] 2.35 µM
inactive: Potency [2] | Potency [3] | Potency [4] | Potency [5]

COC(=O)[C@H]1[C@H]2C[C@@H]3c4[nH]c5cc(OC)ccc5c4CCN3C[C@H]2C[C@@H](OC(=O)c2cc(OC)c(OC)c(OC)c2)[C@@H]1OC
inactive: Potency [8] | Potency [9]

CC[C@H]1CN2CCc3cc(OC)c(OC)cc3[C@@H]2C[C@@H]1C[C@H]1NCCc2cc(OC)c(OC)cc21
active: Potency [6] 0.468 µM | Potency [7] 0.417 µM

c1ccc2c(CCNc3ccc(Nc4ccncc4)cc3)c[nH]c2c1
active: Potency [1] 30.6 µM | Potency [11] 10.5 µM | Potency [6] 1.32 µM | Potency [12] 2.95 µM | Potency [13] 3.72 µM | Potency [7] 10.5 µM | Potency [14] 3.32 µM
inactive: activation [1] -5.73% | Potency [8] | Potency [10] | Potency [9]

CN1C[C@H](C(=O)N[C@]2(C)O[C@@]3(O)[C@@H]4CCCN4C(=O)[C@H](Cc4ccccc4)N3C2=O)C[C@@H]2c3cccc4[nH]cc(c34)C[C@H]21
inactive: activation [1] 7.67% | Potency [15]
active: Potency [1] 24.6 µM

O=C(O)c1ccc2c(c1)nc(Nc1cccc(Cl)c1)c1ccncc12
active: Potency [1] 23.9 µM | Potency [6] 8.33 µM | Potency [16] 3.32 µM | Potency [13] 5.9 µM | Potency [7] 7.42 µM | Potency [14] 7.42 µM
inactive: activation [1] 37.3% | Potency [8] | Potency [9]

CN1c2ccccc2C(=O)N2CCc3c([nH]c4ccccc34)C21 (stereo not drawn)
inactive: activation [1] -3.8% | Potency [8] | Potency [9]
active: Potency [1] 2.69 µM | Potency [6] 2.95 µM | Potency [16] 3.32 µM | Potency [12] 1.86 µM | Potency [13] 1.66 µM | Potency [7] 1.32 µM | Potency [14] 1.32 µM

CN1CCN(CCOc2cc(OC3CCOCC3)c3c(Nc4c(Cl)ccc5c4OCO5)ncnc3c2)CC1
active: Potency [1] 12.2 µM | Potency [16] 13.2 µM | Potency [12] 1.32 µM | Potency [7] 18.6 µM | Potency [14] 23.5 µM
inactive: activation [1] -8.11% | Potency [8] | Potency [10] | Potency [9]

Cc1cn(-c2cc(NC(=O)c3ccc(C)c(Nc4nccc(-c5cccnc5)n4)c3)cc(C(F)(F)F)c2)cn1
inactive: activation [1] 12.7% | Potency [8] | Potency [9]
active: Potency [1] 30.1 µM | Potency [6] 1.18 µM | Potency [16] 1.86 µM | Potency [12] 0.0295 µM

CCOC(=O)Nc1ccc(NCc2ccc(F)cc2)nc1N
inactive: activation [1] -4.52% and 42.2% | viability [11] 107% | Potency [12] | Potency [13] | Potency [7] | Potency [14]
active: Potency [1] 2.19 µM | Potency [17] 13.5 µM | Potency [15] 5.01 µM

CCCCOc1c(C(=O)c2c(F)cc(C)cc2F)cnc2n[nH]cc12
active: Potency [1] 3.79 µM | Potency [6] 2.09 µM | Potency [16] 1.48 µM | Potency [12] 2.95 µM | Potency [13] 2.35 µM | Potency [7] 2.63 µM | Potency [14] 3.72 µM
inactive: activation [1] 10.1% | Potency [8] | Potency [9]

C[C@]12CC[C@@H]3c4ccc(O)cc4CC[C@H]3[C@@H]1CC[C@@H]2OC(=O)CCC1CCCC1
inactive: activation [1] 19.6% | Potency [8] | Potency [10] | Potency [9]
active: Potency [1] 30.9 µM

Fc1cc(-c2cccc3ncc(-c4cnn(C5CCNCC5)c4)nc23)cc(F)c1CN1CCOCC1
active: Potency [1] 27.3 µM | Potency [11] 4.68 µM | Potency [6] 11.8 µM | Potency [16] 0.934 µM | Potency [12] 2.35 µM | Potency [13] 3.32 µM | Potency [7] 10.5 µM | Potency [14] 6.61 µM
inactive: activation [1] -17.4% | Potency [8] | Potency [9]

Cc1nccn1CC1CCc2c(c3ccccc3n2C)C1=O (stereo not drawn)
inactive: activation [1] 4.27% and -3.67% | Potency [8] | Potency [9]
active: Potency [1] 34.7 µM

CC1(O)CC(c2nc(-c3ccc4ccc(-c5ccccc5)nc4c3)c3c(N)nccn23)C1 (stereo not drawn)
active: Potency [1] 24.3 µM
inactive: activation [1] 34.8% | Potency [8] | Potency [9] | viability [11] 83.7% | Potency [6] | Potency [16] | Potency [7] | Potency [14]

Cc1cc(C)c(CNC(=O)c2cc(-c3ccc(CN4CCOCC4)cc3)cc3c2cnn3C2CCCC2)c(=O)[nH]1
inactive: activation [1] 7.64% | Potency [8] | Potency [9]
active: Potency [1] 4.31 µM
